Holding throughout (assay): DAPPL (digital affinity profiling via proximity ligation, sequencing); 10 mM Tris-HCl pH 7.5, 50 mM NaCl, 1 mM DTT, 4% glycerol, room temperature, 30 min; GST-TFs on glutathione beads, 16-mer random dsDNA library, 0.1% formaldehyde crosslink after washing; high values mean tight binding
The target of assay [1] is T1, FLI1 (Homo sapiens, UniProt Q01543 1-452).
T1 sequence: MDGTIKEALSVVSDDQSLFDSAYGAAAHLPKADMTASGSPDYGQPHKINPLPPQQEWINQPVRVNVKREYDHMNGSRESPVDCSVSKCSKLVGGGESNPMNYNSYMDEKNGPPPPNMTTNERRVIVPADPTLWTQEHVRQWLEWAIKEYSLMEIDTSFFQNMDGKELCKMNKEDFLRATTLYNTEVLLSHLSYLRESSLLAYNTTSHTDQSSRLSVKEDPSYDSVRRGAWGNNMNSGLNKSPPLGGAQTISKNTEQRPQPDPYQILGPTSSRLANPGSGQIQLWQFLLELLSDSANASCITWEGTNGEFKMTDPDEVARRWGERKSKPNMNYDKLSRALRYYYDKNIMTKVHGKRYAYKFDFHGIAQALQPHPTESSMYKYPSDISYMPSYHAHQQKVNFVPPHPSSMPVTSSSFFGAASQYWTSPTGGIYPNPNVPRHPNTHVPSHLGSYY
As to conditions: protein: recombinant; tags: N-terminal GST; dsDNA, one strand shown. A digest of the protocol:
(§1)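 The binding signal reported is, for every hexamer, its read frequency for a factor over its read frequency for the tag-only sample. Reads came from pools of yeast-expressed, GST-fused human transcription factors on glutathione beads, barcoded with DNA and mixed with that sample, which were incubated with 200 nmole of a random double-stranded 16-mer DNA library in Tris/NaCl/DTT/glycerol buffer at room temperature for 30 min. After washing, the pools were crosslinked with 0.1% formaldehyde, proximity-ligated with BsaI/T4 ligase for 1 h at 37 °C, PCR-amplified and sequenced on an Illumina NextSeq500.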

In assay [2] the target is T2, ELK1 (Homo sapiens, UniProt P19419 1-428).
T2 sequence: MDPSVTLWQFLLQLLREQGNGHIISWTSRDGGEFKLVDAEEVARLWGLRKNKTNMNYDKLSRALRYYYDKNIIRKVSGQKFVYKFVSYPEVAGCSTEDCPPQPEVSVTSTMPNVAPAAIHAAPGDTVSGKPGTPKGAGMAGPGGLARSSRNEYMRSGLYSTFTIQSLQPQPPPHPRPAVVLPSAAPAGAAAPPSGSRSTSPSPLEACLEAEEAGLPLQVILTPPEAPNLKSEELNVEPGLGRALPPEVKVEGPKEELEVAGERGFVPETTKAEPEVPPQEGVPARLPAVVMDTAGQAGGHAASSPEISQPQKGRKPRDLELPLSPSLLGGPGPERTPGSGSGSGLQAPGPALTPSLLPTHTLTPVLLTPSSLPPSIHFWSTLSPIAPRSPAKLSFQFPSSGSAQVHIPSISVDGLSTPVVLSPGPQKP
As to conditions: protein: recombinant; tags: N-terminal GST; dsDNA, one strand shown. Summed up: as §1

Assay [3] addresses T3, GABPA (Homo sapiens, UniProt Q06546 1-454).
T3 sequence: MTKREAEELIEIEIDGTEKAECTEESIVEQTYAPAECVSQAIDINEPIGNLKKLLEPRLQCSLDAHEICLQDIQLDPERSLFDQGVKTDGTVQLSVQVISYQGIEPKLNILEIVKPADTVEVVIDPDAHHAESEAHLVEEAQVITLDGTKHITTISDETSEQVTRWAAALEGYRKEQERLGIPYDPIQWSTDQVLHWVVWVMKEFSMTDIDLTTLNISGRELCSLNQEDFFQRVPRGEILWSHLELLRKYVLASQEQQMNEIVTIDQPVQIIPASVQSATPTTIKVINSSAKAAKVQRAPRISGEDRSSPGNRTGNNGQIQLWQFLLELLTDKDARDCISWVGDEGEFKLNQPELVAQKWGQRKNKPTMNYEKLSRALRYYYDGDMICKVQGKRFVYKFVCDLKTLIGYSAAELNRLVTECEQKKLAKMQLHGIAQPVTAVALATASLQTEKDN
As to conditions: protein: recombinant; tags: N-terminal GST; dsDNA, one strand shown. A digest of the protocol: as §1

Assay [4] has as its target T4, ERG (Homo sapiens, UniProt P11308 1-479).
T4 sequence: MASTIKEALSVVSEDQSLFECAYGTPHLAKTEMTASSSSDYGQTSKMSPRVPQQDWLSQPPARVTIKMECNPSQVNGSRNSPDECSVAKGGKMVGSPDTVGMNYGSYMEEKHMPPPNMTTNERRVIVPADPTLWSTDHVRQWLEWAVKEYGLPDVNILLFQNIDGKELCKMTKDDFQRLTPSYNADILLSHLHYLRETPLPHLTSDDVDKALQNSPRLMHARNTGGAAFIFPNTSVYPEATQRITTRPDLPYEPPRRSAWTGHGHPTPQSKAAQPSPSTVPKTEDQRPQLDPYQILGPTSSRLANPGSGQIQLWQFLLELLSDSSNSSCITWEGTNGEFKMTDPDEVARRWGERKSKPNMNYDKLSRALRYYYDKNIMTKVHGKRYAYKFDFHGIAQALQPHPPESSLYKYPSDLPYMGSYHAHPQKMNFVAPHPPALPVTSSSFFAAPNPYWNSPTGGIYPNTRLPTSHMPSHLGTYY
As to conditions: protein: recombinant; tags: N-terminal GST; dsDNA, one strand shown. Summed up: as §1

The target of assay [5] is ELF1 (Homo sapiens, UniProt P32519 1-619). As to conditions: protein: recombinant; tags: N-terminal GST; dsDNA, one strand shown. A digest of the protocol:
as §1

The target of assay [6] is T5, EHF (Homo sapiens, UniProt Q9NZC4 1-300).
T5 sequence: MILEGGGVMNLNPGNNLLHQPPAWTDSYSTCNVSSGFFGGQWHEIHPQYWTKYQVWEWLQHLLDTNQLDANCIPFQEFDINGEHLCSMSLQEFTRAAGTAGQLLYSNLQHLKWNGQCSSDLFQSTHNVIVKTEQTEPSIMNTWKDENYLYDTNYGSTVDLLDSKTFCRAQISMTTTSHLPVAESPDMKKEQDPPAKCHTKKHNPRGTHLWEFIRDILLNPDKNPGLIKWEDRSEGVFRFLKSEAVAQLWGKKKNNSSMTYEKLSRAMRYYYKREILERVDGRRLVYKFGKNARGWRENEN
As to conditions: protein: recombinant; tags: N-terminal GST; dsDNA, one strand shown. A digest of the protocol: as §1

Assay [7] addresses SPI1 (Homo sapiens, UniProt P17947 1-270). As to conditions: protein: recombinant; tags: N-terminal GST; dsDNA, one strand shown. Summed up: as §1
In assay [8] the target is SPIB (Homo sapiens, UniProt Q01892 1-262). As to conditions: protein: recombinant; tags: N-terminal GST; dsDNA, one strand shown. A digest of the protocol:
as §1

Assay [9] deals with T6, ELK3 (Homo sapiens, UniProt P41970 1-407).
T6 sequence: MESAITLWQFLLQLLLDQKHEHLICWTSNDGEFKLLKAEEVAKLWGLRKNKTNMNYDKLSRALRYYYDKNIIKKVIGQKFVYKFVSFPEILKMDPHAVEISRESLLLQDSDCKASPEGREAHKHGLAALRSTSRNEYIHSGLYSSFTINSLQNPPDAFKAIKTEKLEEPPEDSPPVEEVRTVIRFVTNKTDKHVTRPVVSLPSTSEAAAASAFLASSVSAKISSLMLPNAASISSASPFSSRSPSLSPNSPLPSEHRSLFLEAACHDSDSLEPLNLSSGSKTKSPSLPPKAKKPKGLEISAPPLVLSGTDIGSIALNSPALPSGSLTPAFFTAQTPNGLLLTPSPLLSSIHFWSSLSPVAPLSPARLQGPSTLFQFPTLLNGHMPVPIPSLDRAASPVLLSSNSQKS
As to conditions: protein: recombinant; tags: N-terminal GST; dsDNA, one strand shown. A digest of the protocol: as §1

For assay [10], the target named is T7, FEV (Homo sapiens, UniProt Q99581 1-238).
T7 sequence: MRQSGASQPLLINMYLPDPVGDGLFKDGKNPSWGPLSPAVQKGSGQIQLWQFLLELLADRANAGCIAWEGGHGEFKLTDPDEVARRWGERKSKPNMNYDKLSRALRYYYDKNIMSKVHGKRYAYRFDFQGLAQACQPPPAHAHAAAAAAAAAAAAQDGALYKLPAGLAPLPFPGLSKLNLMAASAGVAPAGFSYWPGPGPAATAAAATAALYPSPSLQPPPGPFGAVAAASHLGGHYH
As to conditions: protein: recombinant; tags: N-terminal GST; dsDNA, one strand shown. A digest of the protocol:
as §1

The target in assay [11] is ETV5 (Homo sapiens, UniProt P41161 1-510). As to conditions: protein: recombinant; tags: N-terminal GST; dsDNA, one strand shown. Summed up:
as §1

Assay [12] addresses HSF1 (Homo sapiens, UniProt Q00613 1-529). As to conditions: protein: recombinant; tags: N-terminal GST; chain copies: 3; dsDNA, one strand shown. Summed up:
as §1

Assay [13] has as its target T8, SPIC (Homo sapiens, UniProt Q8N5J4 1-248).
T8 sequence: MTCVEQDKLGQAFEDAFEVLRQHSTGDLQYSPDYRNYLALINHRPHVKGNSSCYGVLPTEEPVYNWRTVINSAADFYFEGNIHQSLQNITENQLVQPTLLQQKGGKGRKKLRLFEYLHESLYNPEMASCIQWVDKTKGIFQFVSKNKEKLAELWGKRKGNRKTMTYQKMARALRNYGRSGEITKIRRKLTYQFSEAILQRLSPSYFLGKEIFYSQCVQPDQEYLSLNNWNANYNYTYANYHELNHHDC
As to conditions: protein: recombinant; tags: N-terminal GST; dsDNA, one strand shown. Summed up: as §1

For assay [14], the target named is ELF4 (Homo sapiens, UniProt Q99607 1-663). As to conditions: protein: recombinant; tags: N-terminal GST; dsDNA, one strand shown. Summed up:
as §1

The target in assay [15] is T9, ELK4 (Homo sapiens, UniProt P28324-2 1-405).
T9 sequence: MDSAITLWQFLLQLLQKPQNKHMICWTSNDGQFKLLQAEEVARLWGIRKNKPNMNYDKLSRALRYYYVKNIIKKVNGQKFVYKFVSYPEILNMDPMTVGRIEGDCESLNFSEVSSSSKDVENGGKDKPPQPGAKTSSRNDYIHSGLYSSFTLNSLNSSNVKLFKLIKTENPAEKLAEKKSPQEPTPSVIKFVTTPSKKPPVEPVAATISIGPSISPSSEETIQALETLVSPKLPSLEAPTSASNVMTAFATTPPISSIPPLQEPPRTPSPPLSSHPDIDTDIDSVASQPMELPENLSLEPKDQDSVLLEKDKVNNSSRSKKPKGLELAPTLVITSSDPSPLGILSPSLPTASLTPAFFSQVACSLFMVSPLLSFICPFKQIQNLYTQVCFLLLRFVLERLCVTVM
As to conditions: protein: recombinant; tags: N-terminal GST; dsDNA, one strand shown. A digest of the protocol:
as §1

In assay [16] the target is T10, ETV2 (Homo sapiens, UniProt O00321 1-342).
T10 sequence: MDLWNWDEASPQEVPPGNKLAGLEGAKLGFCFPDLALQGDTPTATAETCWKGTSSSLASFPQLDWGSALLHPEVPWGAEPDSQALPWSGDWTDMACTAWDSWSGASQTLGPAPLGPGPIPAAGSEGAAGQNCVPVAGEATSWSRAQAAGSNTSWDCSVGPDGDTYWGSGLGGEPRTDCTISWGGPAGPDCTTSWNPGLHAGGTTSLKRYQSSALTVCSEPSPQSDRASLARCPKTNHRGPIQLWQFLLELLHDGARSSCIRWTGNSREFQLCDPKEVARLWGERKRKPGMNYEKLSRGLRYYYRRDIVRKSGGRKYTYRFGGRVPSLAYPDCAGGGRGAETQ
As to conditions: protein: recombinant; tags: N-terminal GST; dsDNA, one strand shown. Summed up: as §1

The target in assay [17] is T11, ELF3 (Homo sapiens, UniProt P78545 1-371).
T11 sequence: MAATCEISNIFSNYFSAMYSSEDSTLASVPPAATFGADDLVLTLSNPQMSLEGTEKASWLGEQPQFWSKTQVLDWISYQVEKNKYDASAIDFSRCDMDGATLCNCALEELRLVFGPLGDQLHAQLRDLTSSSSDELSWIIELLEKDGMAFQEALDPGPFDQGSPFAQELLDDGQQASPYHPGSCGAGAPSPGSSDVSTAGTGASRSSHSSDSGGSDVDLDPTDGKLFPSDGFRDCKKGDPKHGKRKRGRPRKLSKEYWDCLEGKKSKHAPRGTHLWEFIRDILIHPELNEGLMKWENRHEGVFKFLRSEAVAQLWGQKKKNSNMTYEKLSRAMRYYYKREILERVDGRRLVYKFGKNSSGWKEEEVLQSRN
As to conditions: protein: recombinant; tags: N-terminal GST; dsDNA, one strand shown. A digest of the protocol: as §1

The target in assay [18] is CRX (Homo sapiens, UniProt O43186 1-299). As to conditions: protein: recombinant; tags: N-terminal GST; dsDNA, one strand shown. A digest of the protocol: as §1
For assay [19], the target named is ETV1 (Homo sapiens, UniProt P50549 1-477). As to conditions: protein: recombinant; tags: N-terminal GST; dsDNA, one strand shown. A digest of the protocol:
as §1

The values below come from publication PMC7862700, “An all-to-all approach to the identification of sequence-specific readers for epigenetic DNA modifications on cytosine”.

Chain of ELF1 (P32519 whole entry): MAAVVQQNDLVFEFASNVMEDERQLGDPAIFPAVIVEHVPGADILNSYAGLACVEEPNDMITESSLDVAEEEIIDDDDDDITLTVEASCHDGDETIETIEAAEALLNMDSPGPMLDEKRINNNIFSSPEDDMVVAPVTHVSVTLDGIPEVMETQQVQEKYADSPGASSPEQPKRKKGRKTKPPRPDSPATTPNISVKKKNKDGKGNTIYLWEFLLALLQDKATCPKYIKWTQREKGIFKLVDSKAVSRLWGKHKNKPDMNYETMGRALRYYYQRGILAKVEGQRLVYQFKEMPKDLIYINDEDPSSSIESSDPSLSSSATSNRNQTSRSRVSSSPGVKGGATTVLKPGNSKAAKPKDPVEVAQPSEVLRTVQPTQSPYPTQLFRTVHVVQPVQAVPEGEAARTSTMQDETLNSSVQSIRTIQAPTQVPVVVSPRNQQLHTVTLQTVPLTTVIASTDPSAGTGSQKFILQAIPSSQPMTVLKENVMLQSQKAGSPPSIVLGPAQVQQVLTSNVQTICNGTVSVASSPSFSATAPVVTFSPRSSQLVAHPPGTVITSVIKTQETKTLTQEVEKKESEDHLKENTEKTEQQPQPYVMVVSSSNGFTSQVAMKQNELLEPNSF
Chain of ELF4 (Q99607 whole entry): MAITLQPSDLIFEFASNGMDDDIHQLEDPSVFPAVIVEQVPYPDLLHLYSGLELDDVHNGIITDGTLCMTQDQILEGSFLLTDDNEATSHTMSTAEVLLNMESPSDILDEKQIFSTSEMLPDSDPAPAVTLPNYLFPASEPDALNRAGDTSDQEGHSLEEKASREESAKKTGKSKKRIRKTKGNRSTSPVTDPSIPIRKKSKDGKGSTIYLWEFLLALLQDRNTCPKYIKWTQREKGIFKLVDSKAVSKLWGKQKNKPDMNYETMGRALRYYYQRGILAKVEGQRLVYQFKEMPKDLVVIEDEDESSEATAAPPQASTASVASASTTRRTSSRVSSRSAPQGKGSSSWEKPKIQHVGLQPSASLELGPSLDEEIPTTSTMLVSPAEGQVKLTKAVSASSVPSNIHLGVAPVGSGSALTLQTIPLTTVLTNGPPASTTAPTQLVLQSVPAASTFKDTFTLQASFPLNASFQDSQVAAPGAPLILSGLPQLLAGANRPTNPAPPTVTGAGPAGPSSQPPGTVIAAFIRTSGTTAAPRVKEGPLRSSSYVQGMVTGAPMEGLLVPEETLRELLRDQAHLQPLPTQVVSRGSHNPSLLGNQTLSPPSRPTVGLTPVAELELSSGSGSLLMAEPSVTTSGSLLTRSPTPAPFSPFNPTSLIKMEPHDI
Chain of SPIB (Q01892 whole entry): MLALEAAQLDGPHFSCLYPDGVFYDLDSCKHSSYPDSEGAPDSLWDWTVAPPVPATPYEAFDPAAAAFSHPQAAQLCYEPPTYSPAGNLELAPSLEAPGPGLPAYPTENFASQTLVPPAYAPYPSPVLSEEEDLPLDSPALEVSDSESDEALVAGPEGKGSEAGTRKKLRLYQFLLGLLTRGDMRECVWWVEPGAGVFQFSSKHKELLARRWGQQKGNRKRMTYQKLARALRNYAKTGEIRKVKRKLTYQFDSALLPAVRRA
Chain of HSF1 (Q00613 whole entry): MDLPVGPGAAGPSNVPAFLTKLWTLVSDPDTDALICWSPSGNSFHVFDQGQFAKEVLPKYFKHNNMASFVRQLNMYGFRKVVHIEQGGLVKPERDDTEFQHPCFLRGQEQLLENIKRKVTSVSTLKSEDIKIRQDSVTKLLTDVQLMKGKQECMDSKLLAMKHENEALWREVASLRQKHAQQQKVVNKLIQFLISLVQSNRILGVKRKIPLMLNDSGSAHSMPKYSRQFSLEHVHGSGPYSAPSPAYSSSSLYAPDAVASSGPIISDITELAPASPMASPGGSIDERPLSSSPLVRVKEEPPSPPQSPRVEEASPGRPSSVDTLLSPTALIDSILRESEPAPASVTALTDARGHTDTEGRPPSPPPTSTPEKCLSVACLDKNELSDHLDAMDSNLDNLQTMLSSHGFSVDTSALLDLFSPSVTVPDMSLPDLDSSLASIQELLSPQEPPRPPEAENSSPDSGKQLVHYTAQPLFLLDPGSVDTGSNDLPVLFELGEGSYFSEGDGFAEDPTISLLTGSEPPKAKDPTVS
Chain of CRX (O43186 whole entry): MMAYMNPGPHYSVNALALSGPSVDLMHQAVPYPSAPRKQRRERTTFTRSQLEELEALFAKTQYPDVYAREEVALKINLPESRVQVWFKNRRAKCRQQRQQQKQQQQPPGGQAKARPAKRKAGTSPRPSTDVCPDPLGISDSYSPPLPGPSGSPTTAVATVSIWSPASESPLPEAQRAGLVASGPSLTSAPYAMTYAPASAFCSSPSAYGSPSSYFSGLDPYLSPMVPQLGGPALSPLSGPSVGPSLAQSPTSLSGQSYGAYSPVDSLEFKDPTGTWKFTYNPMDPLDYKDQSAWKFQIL
Chain of ETV5 (P41161 whole entry): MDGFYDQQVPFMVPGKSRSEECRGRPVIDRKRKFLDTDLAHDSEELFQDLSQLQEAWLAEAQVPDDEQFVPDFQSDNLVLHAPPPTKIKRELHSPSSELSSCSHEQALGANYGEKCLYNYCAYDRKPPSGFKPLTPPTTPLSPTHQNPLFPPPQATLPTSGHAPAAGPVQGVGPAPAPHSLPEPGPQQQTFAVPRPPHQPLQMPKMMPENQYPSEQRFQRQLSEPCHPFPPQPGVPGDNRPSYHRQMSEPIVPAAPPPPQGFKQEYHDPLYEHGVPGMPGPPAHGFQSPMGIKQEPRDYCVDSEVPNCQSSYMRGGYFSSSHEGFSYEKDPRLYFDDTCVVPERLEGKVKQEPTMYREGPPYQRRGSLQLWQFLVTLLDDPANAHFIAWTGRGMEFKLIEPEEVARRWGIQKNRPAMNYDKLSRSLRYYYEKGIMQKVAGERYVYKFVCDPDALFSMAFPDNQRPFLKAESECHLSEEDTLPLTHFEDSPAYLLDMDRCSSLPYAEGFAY
Chain of ETV1 (P50549 whole entry): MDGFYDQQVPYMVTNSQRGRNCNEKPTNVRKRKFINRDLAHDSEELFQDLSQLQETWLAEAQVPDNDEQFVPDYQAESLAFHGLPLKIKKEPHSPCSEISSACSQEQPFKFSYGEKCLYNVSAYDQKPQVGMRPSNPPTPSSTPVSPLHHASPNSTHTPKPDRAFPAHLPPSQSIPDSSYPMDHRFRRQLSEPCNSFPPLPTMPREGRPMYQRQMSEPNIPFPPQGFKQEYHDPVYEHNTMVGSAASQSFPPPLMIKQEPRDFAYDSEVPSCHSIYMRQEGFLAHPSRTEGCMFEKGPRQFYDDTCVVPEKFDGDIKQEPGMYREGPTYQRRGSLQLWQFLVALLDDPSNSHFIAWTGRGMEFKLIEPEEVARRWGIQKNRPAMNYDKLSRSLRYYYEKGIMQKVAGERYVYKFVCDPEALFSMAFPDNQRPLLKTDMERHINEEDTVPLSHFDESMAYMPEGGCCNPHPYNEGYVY

Turning to GTAATT, the binding signal in assay [1] is 1.23 fold enrichment (6-mer frequency, TF over GST control); in [2], 1.1 fold enrichment (6-mer frequency, TF over GST control); in assay [3] it was 1.19 fold enrichment (6-mer frequency, TF over GST control); in assay [4], 1.19 fold enrichment (6-mer frequency, TF over GST control); in [5] it was 1.22 fold enrichment (6-mer frequency, TF over GST control); in [6] it was 1.21 fold enrichment (6-mer frequency, TF over GST control). In addition, the binding signal was 1.25 fold enrichment (6-mer frequency, TF over GST control) in [7]; 1.23 fold enrichment (6-mer frequency, TF over GST control) in assay [8]; 1.29 fold enrichment (6-mer frequency, TF over GST control) in assay [9]; 1.16 fold enrichment (6-mer frequency, TF over GST control) in [10]; 1.23 fold enrichment (6-mer frequency, TF over GST control) in assay [11]; 1.36 fold enrichment (6-mer frequency, TF over GST control) in assay [12]. Moreover, the binding signal in assay [13] is 1.21 fold enrichment (6-mer frequency, TF over GST control); in assay [14] it was 1.22 fold enrichment (6-mer frequency, TF over GST control); in assay [15], 1.11 fold enrichment (6-mer frequency, TF over GST control); in assay [16] it was 1.31 fold enrichment (6-mer frequency, TF over GST control); in assay [17], 1.19 fold enrichment (6-mer frequency, TF over GST control); in assay [18], 1.59 fold enrichment (6-mer frequency, TF over GST control). For the same sequence, in assay [19], the binding signal is 1.3 fold enrichment (6-mer frequency, TF over GST control).
